Consider nine compounds from PubChem BioAssay (EPA / NIEHS).

Test [1] has as its target human Retinoic Acid Receptor gamma (RARg), RARG (gene 5916) (UniProt P13631). Put plainly: ATG_RARg_TRANS: Attagene TRANS-FACTORIAL HepG2 Assay for human Retinoic Acid Receptor gamma (RARg) (AID 2283009; active means hit-call score of the fitted dose curve at least 0.9, where 1 is the maximum;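 on AC50: AC50 is for reporter induction above DMSO meaning RARg activation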). In short, it runs like this:
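HepG2 transiently transfected with GAL4-UAS reporter units and chimeric NR-Gal4 constructs; 24 h compound exposure. Reporter mRNA quantified by RT-PCR, FAM labeling, HpaI digestion and capillary electrophoresis; gain-of-signal versus DMSO.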

Test [2] deals with human RAR-related Orphan Receptor gamma (RORg), RORC (gene 6097) (UniProt P51449). Put plainly: ATG_RORg_TRANS: Attagene TRANS-FACTORIAL HepG2 Assay for human RAR-related Orphan Receptor gamma (RORg) (AID 2283011; active means hit-call score of the fitted dose curve at least 0.9, where 1 is the maximum). Summed up:
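Transient MRTU transfection of HepG2 (TRANS format, exogenous NR-Gal4 chimera). 24 h dosing. Total RNA → oligo(dT) RT → PCR → 6-FAM labelling → HpaI cut → CE. Gain vs DMSO.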

For test [3], the target named is Retinoic acid receptor RXR-alpha (Homo sapiens) (UniProt P19793). Put plainly: ATG_RXRa_TRANS: Attagene TRANS-FACTORIAL HepG2 Assay for human Retinoid X Receptor alpha (RXRa) (AID 2283012; active means hit-call score of the fitted dose curve at least 0.9, where 1 is the maximum). Summed up: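 HepG2 cells transiently transfected with GAL4-UAS reporter units and chimeric RXRa-Gal4 protein, treated 24 h. Reporter mRNA measured by RT-PCR, fluorescent labelling, HpaI digestion and capillary electrophoresis. Induction fitted against DMSO.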

Test [4] concerns the target human Retinoid X Receptor beta (RXRb), RXRB (gene 6257) (UniProt P28702). Briefly: ATG_RXRb_TRANS: Attagene TRANS-FACTORIAL HepG2 Assay for human Retinoid X Receptor beta (RXRb) (AID 2283013; active means hit-call score of the fitted dose curve at least 0.9, where 1 is the maximum). In short, it runs like this: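 HepG2 cells were transiently transfected with multiplexed GAL4-UAS reporters and a chimeric RXRb-Gal4 construct, then exposed for 24 h. Reporter mRNA was quantified by RT-PCR, FAM labeling, HpaI digestion and capillary electrophoresis; gain of signal was scored against DMSO.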

The target in test [5] is human Vitamin D Receptor (VDR), VDR (gene 7421) (UniProt P11473). Briefly: ATG_VDR_TRANS: Attagene TRANS-FACTORIAL HepG2 Assay for human Vitamin D Receptor (VDR) (AID 2283022; active means hit-call score of the fitted dose curve at least 0.9, where 1 is the maximum). Summed up:
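RT-PCR/capillary electrophoresis read-out of reporter mRNA induction in transiently transfected HepG2; 24 h dosing; chimeric NR-Gal4 (TRANS format); gain-of-signal fit against DMSO baseline.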

Read-out in test [6]: E-selectin (Homo sapiens) (UniProt P16581)
Put plainly: BSK_3C_Eselectin: BioMAP Diversity Plus: 3C Assay for Eselectin Biomarker Activity (AID 2283015). The note with it: primary human endothelial cells (HUVEC); actives raise or lower the signal. In short, it runs like this:
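HUVEC, 3C stimulation; compound exposure 24 h; E-selectin by ELISA; gain- or loss-of-signal fitted bidirectionally vs DMSO baseline.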

Read-out in test [7]: Interleukin-1 alpha (IL1a), IL1A (gene 3552)
Briefly: BSK_BE3C_IL1a: BioMAP Diversity Plus: BE3C Assay for Interleukin-1 alpha (IL1a) Biomarker Activity (AID 2283016). The conditions noted are these: primary human bronchial epithelial cells; actives raise or lower the signal. Summed up: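 Human primary bronchial epithelial cells, 24 h chemical exposure; IL-1a quantified by ELISA, fitted bidirectionally against DMSO. Cytotoxicity assessed in parallel by SRB total-protein staining at the time of measurement.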

Read-out in test [8]: Monocyte Chemoattractant Protein-1 (MCP1), CCL2 (gene 6347)
Briefly: BSK_4H_MCP1: BioMAP Diversity Plus: 4H Assay for Monocyte Chemoattractant Protein-1 (MCP1) Biomarker Activity (AID 2283018). The conditions noted are these: primary human endothelial cells (HUVEC); actives raise or lower the signal. Summed up:
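Human umbilical vein endothelial cells (4H system) exposed to chemicals for 24 h in 96-well format. MCP-1 measured by ELISA; bidirectional fitting against DMSO, with SRB total-protein staining in parallel cultures for cytotoxicity.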

Read-out in test [9]: Human Leukocyte Antigen - DR isotype (HLADR), HLA-DRA (gene 3122)
Put plainly: BSK_3C_HLADR: BioMAP Diversity Plus: 3C Assay for Human Leukocyte Antigen - DR isotype (HLADR) Biomarker Activity (AID 2283019).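 On outcome: ELISA of cell-surface HLA-DR on HUVEC 24 h after dosing.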 The note with it: primary human endothelial cells (HUVEC); actives raise or lower the signal. In short, it runs like this: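 HUVEC, 3C stimulation, 24 h post-dose; HLA-DR by ELISA; bidirectional curve fit vs DMSO baseline; gain or loss of signal scored.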

Read-out in test [10]: Interleukin-8 (IL8), CXCL8 (gene 3576)
Put plainly: BSK_3C_IL8: BioMAP Diversity Plus: 3C Assay for Interleukin-8 (IL8) Biomarker Activity (AID 2283020). The note with it: primary human endothelial cells (HUVEC); actives raise or lower the signal. Summed up: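 Primary human umbilical vein endothelial cells were dosed for 24 h. IL-8 was quantified by ELISA and fitted bidirectionally against DMSO. Cytotoxicity was assessed in parallel cultures by SRB staining at 560 nm.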

Read-out in test [11]: Monokine induced gamma interferon (MIG), CXCL9 (gene 4283)
Briefly: BSK_3C_MIG: BioMAP Diversity Plus: 3C Assay for Monokine induced gamma interferon (MIG) Biomarker Activity (AID 2283021).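 On AC50: MIG protein level measured by immunoassay in the treated endothelial cultures.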 The note with it: primary human endothelial cells (HUVEC); actives raise or lower the signal. In short, it runs like this: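 HUVEC primary endothelial cultures dosed with chemical; MIG quantified by ELISA at 24 h. Data fitted bidirectionally against DMSO control, with parallel SRB total-protein staining for cytotoxicity.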

The nature of test [12]: BSK_3C_SRB: Viability Assessment in the BioMAP Diversity Plus: 3C Assay (AID 2283023).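 Further: fitted both ways against DMSO so a hit may be signal rise or drop.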 The conditions noted are these: primary human endothelial cells (HUVEC). Summed up: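 HUVEC, 24 h post-dose; 10% TCA fix, 0.1% SRB stain, A560 nm. Bidirectional curve fit vs DMSO negative control.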
Read-out in test [13]: Matrix Metallopeptidase 1 (MMP1), MMP1 (gene 4312)
Briefly: BSK_BE3C_MMP1: BioMAP Diversity Plus: BE3C Assay for Matrix Metallopeptidase 1 (MMP1) Biomarker Activity (AID 2283024). The note with it: primary human bronchial epithelial cells; actives raise or lower the signal. Summed up:
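Human primary bronchial epithelial cells (BE3C system) dosed for 24 h; MMP-1 quantified by ELISA. Bidirectional fit against DMSO; cytotoxicity tracked in parallel cultures by SRB total-protein staining.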

Test [14] is described as follows: BSK_3C_Vis: BioMAP Diversity Plus: 3C Assay for Morphology Visualization (AID 2283025).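 Further: fitted both ways so gain or loss versus DMSO counts.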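 On AC50: light microscopy image of cell morphology used as background control.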 The conditions noted are these: primary human endothelial cells (HUVEC). Summed up: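 Human umbilical vein endothelial cell morphology was inspected by light microscopy 24 h after chemical dosing; scored bidirectionally relative to DMSO.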
Read-out in test [15]: Pselectin, SELP (gene 6403)
Briefly: BSK_4H_Pselectin: BioMAP Diversity Plus: 4H Assay for Pselectin Biomarker Activity (AID 2283026). The conditions noted are these: primary human endothelial cells (HUVEC); actives raise or lower the signal. In short, it runs like this:
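Primary human umbilical vein endothelial cells were treated 24 h, and cell-surface P-selectin was then quantified by ELISA. Bidirectional fit versus DMSO; cytotoxicity checked in parallel cultures by SRB total-protein staining.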

Test [16] in a line: BSK_4H_SRB: Viability Assessment in the BioMAP Diversity Plus: 4H Assay (AID 2283027).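 Further: cells exposed to compound for 24 h before staining.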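 On AC50: curves fitted both ways versus DMSO so AC50 may be loss or gain.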 The note with it: primary human endothelial cells (HUVEC). In short, it runs like this:
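Human umbilical vein endothelial cells, 24 h after chemical dosing; total protein measured by 0.1% sulforhodamine B staining after 10% TCA fixation, read at 560 nm. Bidirectional fitting against DMSO.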

The nature of test [17]: BSK_BE3C_SRB: Viability Assessment in the BioMAP Diversity Plus: BE3C Assay (AID 2283028).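 On AC50: fitted both ways so AC50 may mark signal gain or loss versus DMSO.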 The note with it: primary human bronchial epithelial cells. In short, it runs like this:
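Primary human bronchial epithelium; chemical dosing, 24 h; 10% TCA fix, 0.1% SRB stain, A560; bidirectional fit vs DMSO baseline.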

In test [18] the target is human Thyroid Receptor alpha (THRa1), THRA (gene 7067) (UniProt P10827). Briefly: ATG_THRa1_TRANS: Attagene TRANS-FACTORIAL HepG2 Assay for human Thyroid Receptor alpha (THRa1) (AID 2283014; active means hit-call score of the fitted dose curve at least 0.9, where 1 is the maximum). Summed up: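 Transient HepG2 transfection, NR-Gal4 chimera driving GAL4-UAS reporters; 24 h compound exposure; total RNA, oligo(dT) RT, PCR, fluorescent primer extension, capillary electrophoresis. Upward direction vs DMSO control.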

Read-out in test [19]: Monocyte Chemoattractant Protein-1 (MCP1), CCL2 (gene 6347)
Briefly: BSK_3C_MCP1: BioMAP Diversity Plus: 3C Assay for Monocyte Chemoattractant Protein-1 (MCP1) Biomarker Activity (AID 2283017). The conditions noted are these: primary human endothelial cells (HUVEC); actives raise or lower the signal. In short, it runs like this: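 HUVEC, 3C system; 24 h chemical exposure; MCP-1 by ELISA; bidirectional curve fit vs DMSO baseline.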

Test [20] addresses human RAR-related Orphan Receptor beta (RORb), RORB (gene 6096) (UniProt Q92753). Put plainly: ATG_RORb_TRANS: Attagene TRANS-FACTORIAL HepG2 Assay for human RAR-related Orphan Receptor beta (RORb) (AID 2283010; active means hit-call score of the fitted dose curve at least 0.9, where 1 is the maximum). Summed up: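 HepG2 cells transiently transfected with GAL4-UAS reporter units expressing chimeric NR-Gal4 protein; reporter mRNA measured 24 h after dosing by RT-PCR, 6-FAM labelling and capillary electrophoresis. Gain-of-signal fitted relative to DMSO baseline.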

SMILES strings stand for the structures. Several values for one entry are separate records, joined by “and”; a condition that tells them apart may be missing. Equal values may be shown once. Records with an inconclusive call do not appear. Some structures have more than one record in an assay (separate samples or runs), and their calls can disagree. Activity calls are given as the source filed them. How the source made its calls, unless noted: active means hit-call score of the fitted dose curve at least 0.9, where 1 is the maximum; inactive means score below 0.9.

human Vitamin D Receptor (VDR), VDR (gene 7421), sequence (P11473 whole entry, looked up, the tested form may be a part): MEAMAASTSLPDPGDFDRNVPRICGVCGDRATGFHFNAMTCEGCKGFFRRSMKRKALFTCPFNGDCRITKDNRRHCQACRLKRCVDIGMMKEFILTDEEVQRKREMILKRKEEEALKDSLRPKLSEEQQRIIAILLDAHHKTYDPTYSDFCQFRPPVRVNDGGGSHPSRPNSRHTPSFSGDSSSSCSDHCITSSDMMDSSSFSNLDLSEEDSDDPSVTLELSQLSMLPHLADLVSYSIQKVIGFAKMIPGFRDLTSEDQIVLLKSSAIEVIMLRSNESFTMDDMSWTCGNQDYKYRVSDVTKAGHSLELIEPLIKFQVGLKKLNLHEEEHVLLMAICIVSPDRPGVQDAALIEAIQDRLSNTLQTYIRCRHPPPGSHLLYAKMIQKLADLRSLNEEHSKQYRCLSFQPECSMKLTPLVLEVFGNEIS
E-selectin (Homo sapiens), sequence (P16581 whole entry, looked up): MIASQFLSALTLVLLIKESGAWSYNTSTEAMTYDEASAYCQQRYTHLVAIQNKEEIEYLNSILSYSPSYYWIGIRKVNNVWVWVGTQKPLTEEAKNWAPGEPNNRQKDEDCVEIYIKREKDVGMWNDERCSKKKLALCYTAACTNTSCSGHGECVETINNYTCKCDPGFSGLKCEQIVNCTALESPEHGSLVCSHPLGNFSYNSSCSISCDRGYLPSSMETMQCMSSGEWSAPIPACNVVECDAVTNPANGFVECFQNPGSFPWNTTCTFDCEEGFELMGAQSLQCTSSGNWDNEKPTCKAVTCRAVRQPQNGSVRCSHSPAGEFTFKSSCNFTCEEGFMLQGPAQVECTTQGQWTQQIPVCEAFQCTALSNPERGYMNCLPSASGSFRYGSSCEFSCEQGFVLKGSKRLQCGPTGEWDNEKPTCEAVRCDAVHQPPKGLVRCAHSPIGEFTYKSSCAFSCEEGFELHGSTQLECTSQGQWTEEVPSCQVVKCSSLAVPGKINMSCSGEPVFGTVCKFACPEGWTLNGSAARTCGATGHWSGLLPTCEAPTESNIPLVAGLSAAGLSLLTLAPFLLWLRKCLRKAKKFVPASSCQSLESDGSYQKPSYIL
human RAR-related Orphan Receptor gamma (RORg), RORC (gene 6097), sequence (P51449 whole entry, looked up, the tested form may be a part): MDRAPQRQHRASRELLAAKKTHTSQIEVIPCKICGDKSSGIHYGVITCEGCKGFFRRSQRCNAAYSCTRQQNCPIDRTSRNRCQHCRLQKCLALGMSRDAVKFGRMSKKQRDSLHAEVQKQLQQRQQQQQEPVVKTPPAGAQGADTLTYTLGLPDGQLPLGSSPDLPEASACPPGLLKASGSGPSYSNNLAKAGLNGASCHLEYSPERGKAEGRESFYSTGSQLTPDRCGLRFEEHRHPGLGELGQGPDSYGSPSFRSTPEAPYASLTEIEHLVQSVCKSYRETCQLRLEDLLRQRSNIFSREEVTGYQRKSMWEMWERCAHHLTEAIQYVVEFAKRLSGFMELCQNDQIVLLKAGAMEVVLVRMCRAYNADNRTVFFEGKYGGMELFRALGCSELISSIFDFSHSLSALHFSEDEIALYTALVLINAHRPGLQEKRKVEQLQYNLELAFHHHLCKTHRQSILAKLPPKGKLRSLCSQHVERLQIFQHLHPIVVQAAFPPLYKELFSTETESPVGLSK
human Retinoid X Receptor beta (RXRb), RXRB (gene 6257), sequence (P28702 whole entry, looked up, the tested form may be a part): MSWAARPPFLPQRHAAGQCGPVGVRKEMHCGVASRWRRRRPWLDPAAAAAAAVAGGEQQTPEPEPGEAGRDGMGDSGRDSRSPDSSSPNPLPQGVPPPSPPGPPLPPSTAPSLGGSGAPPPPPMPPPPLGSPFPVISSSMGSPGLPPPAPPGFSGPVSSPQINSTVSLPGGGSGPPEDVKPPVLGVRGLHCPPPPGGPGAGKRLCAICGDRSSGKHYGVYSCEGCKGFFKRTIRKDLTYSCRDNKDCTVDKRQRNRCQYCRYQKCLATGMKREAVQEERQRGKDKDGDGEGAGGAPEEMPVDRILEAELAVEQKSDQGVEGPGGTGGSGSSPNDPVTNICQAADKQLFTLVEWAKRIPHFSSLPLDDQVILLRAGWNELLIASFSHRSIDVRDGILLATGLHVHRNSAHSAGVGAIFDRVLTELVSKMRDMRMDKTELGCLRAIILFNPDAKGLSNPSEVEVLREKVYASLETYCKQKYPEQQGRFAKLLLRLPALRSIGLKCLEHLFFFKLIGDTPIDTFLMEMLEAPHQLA
Retinoic acid receptor RXR-alpha (Homo sapiens), sequence (P19793 whole entry, looked up, the tested form may be a part): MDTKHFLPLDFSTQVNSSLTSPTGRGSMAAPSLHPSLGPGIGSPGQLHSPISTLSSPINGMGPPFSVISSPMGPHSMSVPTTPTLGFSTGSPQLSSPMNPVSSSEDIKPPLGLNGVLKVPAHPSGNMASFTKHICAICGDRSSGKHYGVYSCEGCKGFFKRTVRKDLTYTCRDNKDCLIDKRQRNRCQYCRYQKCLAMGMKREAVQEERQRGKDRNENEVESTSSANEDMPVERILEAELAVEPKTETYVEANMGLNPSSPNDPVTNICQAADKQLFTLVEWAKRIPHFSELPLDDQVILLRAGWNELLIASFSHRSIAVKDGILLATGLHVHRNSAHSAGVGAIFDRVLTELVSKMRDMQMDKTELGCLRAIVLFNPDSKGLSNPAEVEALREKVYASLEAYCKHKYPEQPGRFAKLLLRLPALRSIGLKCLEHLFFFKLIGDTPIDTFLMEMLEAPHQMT
human Thyroid Receptor alpha (THRa1), THRA (gene 7067), sequence (P10827 whole entry, looked up, the tested form may be a part): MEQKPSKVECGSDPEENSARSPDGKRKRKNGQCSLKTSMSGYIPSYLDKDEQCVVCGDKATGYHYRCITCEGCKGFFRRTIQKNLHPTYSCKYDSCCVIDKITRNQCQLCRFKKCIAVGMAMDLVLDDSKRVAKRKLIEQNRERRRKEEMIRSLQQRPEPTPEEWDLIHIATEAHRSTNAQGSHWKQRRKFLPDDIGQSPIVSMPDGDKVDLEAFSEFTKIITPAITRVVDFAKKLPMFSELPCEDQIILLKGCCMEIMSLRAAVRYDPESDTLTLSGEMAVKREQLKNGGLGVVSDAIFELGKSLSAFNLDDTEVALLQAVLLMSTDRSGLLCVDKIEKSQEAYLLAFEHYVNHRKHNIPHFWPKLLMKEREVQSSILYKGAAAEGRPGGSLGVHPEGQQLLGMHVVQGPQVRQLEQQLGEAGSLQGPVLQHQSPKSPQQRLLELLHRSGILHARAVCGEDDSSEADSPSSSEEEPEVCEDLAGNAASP
human Retinoic Acid Receptor gamma (RARg), RARG (gene 5916), sequence (P13631 whole entry, looked up, the tested form may be a part): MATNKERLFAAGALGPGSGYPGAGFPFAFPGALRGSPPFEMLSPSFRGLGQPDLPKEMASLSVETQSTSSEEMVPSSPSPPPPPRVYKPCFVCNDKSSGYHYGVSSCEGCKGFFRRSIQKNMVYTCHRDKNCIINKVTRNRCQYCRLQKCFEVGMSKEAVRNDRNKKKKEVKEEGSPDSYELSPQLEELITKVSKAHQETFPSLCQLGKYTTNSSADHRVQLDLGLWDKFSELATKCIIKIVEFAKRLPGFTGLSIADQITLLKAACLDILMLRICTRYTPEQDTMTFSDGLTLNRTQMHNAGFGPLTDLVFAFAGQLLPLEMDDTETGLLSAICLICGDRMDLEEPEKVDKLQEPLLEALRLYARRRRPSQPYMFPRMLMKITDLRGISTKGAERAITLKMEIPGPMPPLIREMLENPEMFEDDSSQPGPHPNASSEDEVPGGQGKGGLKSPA
human RAR-related Orphan Receptor beta (RORb), RORB (gene 6096), sequence (Q92753 whole entry, looked up, the tested form may be a part): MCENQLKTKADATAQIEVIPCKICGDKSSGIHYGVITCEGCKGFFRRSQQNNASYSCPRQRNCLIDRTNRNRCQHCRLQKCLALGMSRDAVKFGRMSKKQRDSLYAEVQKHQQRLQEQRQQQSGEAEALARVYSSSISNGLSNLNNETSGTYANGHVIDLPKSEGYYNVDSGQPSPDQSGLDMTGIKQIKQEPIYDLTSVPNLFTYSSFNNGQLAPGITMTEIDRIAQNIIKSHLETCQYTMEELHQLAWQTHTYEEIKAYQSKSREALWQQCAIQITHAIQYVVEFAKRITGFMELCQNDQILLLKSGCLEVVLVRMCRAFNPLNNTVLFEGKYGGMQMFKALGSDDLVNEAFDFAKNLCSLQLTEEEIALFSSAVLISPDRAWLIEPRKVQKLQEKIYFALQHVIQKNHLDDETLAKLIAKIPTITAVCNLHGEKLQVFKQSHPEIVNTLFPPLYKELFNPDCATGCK

For `O=C1C(Cl)=C(Cl)C(=O)c2ccccc21`, the call in [1], in [2], in [3], in test [4] and in test [5] was inactive.
Take `COc1cc(-c2ccc(N)c(OC)c2)ccc1N`: the AC50 (commonly the concentration at which the activity in the assay is half-maximal) in [1] was 27.2 µM (active); in test [7], 5.28 µM (active); in test [9], 25.5 µM (active); in test [10] it was 14.4 µM (active); in test [13] it was 4.7 µM (active). For the same compound, the outcome in [1], in test [3], in [6], in [7], in test [8] and in [9] was inactive. The outcome in [10], in test [11], in [5], in [12], in test [13] and in [14] was inactive. Besides, the result in test [15], in test [16] and in [17] was inactive.
As for `CCOP(=S)(OCC)Oc1ccc(S(C)=O)cc1` (stereo not given), the call in [1], in test [3], in test [4], in test [18], in test [6] and in [7] was inactive. In addition, the result in [19], in test [8], in [9], in [10], in test [11] and in test [12] was inactive. Moreover, the outcome in test [13], in [14], in test [16] and in test [17] was inactive.
For the compound `CC(Br)C(=O)O` (stereo not given), the outcome in test [1] and in test [3] was inactive.
Take `CCOP(=S)(OCC)SCSP(=S)(OCC)OCC`: the result in test [1], in test [2], in test [3], in test [6], in [7] and in test [8] was inactive. Further, the outcome in [9], in [10], in [11], in test [12], in test [13] and in test [14] was inactive. In addition, the result in test [16] and in [17] was inactive.
Consider `O=C(c1ccccc1)C(Cl)Cl`, for which the compound was called inactive in [1], in test [2], in test [3] and in test [18].
On to `CCCCCCCCc1ccc(O)cc1`, for which the concentration at half-maximal activity (AC50) in test [1] is 33.5 µM (active); in test [4] it was 24.5 µM (active); in test [18] it was 43.7 µM (active); in test [6], 31.7 µM (active); in test [7] it was 32.6 µM (active); in [8], 20.1 µM (active). For the same compound, the half-maximal activity concentration (AC50) in test [9] is 31.5 µM (active); in test [10], 34.6 µM (active); in test [11] it was 36 µM (active); in [12], 31.2 µM (active); in test [13], 31.7 µM (active); in test [14], 39.3 µM (active). In addition, the AC50 was 25.6 µM (active) in test [15], 34.3 µM (active) in [16] and 34.9 µM (active) in test [17]. In addition, the compound was classed as inactive in test [1], in [2], in [3], in test [18] and in [5].
With `Oc1ccc(-c2ccccc2)cc1`, the result in test [1], in test [3], in test [4], in test [6], in test [7] and in [8] was inactive. For the same compound, the outcome in test [9], in test [10], in [11], in test [5], in test [12] and in test [13] was inactive. Further, the outcome in [14], in [16] and in test [17] was inactive.
Regarding `O=C1C2(Cl)C3(Cl)C4(Cl)C(Cl)(Cl)C5(Cl)C3(Cl)C1(Cl)C5(Cl)C24Cl` (stereo not given), the outcome in [1], in test [20], in [3], in [4] and in [5] was inactive. The AC50 was 2.67 µM (active) and 7.57 µM (active) in [4]; 11.7 µM (active) in [6]; 9.67 µM (active) in test [7]; 9.53 µM (active) in test [19]; 8.77 µM (active) in [8]; 8.22 µM (active) in test [9]. For the same compound, the AC50 in test [10] is 22.3 µM (active); in test [11] it was 11.4 µM (active); in [12], 5.96 µM (active); in [13], 10.4 µM (active); in [14], 5.21 µM (active); in [15] it was 10.9 µM (active). For the same compound, the AC50 is 6.58 µM (active) in test [16] and 5.75 µM (active) in test [17].
